Results filed as inconclusive are left out. Calls of active or inactive are those of the source. Calls come from the whole dose curve; as a rule, active = well fitted cell-killing curve with a large enough effect; inconclusive = small, poorly fitted or top-dose-only effect, or effect the other way; inactive = no such curve, though single readings can be large or run the other way.
Assay: MultiTox-Fluor Cytotoxicity Assay - LYMP1-002 - Dead Cells (AID 960);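 note: cells exposed to compound for 16 h at 37 °C; nearly all actives have a fitted effect of over 60% in size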
Settings: LYMP1-002 lymphoblastoid cells, dead-cell protease fluorescence; series mostly up to 46.1 µM
From the text: NIH Chemical Genomics Center [NCGC]
NIH Molecular Libraries Screening Centers Network [MLSCN]
National Institutes of Environmental Health Sciences [NIEHS]
National Toxicology Program [NTP]
We have developed a 1536-well cell-based assay for quantitative high throughput screening (qHTS) against a number of cell lines to determine in vitro cytotoxicity of small molecules. This particular assay uses a human lymphoblastoid cell line (LYMP1-002) purchased from Coriell Institute.
NCGC Assay Protocol Summary:
The MultiTox-Fluor Cytotoxicity Assay (Promega) is a homogeneous method to simultaneously measure the relative number of live and dead cells in culture by detecting changes in cell membrane integrity. There are two fluorogenic peptide substrates in the assay reagent. Viable cells are determined when the cell-permeant substrate (GF-AFC) enters the cell and is cleaved by protease from live cells resulting in liberated fluorophore. This live-cell protease activity restricted to viable cells is proportional to cell number. The dead cells are determined by using fluorogenic cell-impermeant peptide substrate (bis-AAF-R110) which cleaved by dead cell proteases leaking from damaged cell membrane.
Using the MultiTox-Fluor Cytotoxicity Assay, the relative number of dead cells was measured in the lymphoblastoid cell line with complete culture medium following compound treatment for 16 hours. The assay was performed in opaque black Kalypsys 1536-well plates. In the screen, tetraoctylammonium bromide was used as positive control. Library compounds were measured for their ability to cause acute toxicity in the cell line, as reflected by an increase in dead cell protease activity, in a concentration-dependent manner. Data were normalized to the controls for basal activity (DMSO only) and 100% stimulation (15 uM tetraoctylammonium bromide). AC50 values were determined from concentration-response data modeled with the standard Hill equation.
qHTS protocol for MultiTox-Fluor Cytotoxicity assay
[Step] [Parameter] [Value] [Description]
1. Reagent; 5 uL; 2500 lymphoblastoid cells/well
2. Time; 5 hr; 37 C incubation
4. Controls; 23 nL; Tetraoctylammonium bromide 6.4pM to 92 uM
5. Time; 16 hr; 37 C incubation
6. Reagent; 5 uL; MuliTox-Fluor Assay reagent
7. Time; 60 min; Room Temperature
8. Detection; dead-cell fluorescence (Ex/Em=485/520); EnVision plate reader
Keywords: cytotoxicity, lymphoblastoid cell line, fluorescence, NTPHTS, NTPHTS_NCGC, NIEHS, EPA, DSSTox, MLSMR, MLSCN, NIH Roadmap, qHTS, NCGC
With `Cc1nc2ccc(Cl)cc2[nH]1` the outcome was “inactive”.
For `FC(F)(F)c1cccc(Cl)c1`, the outcome was “inactive”.
With `NC(N)=S` the outcome was “inactive”.
For `CC(C)(C)OCC1CO1` (stereo not given), the outcome was “inactive”.
For `C=C(C)C(=O)OCC(C)C`, the outcome was “inactive”.
In the case of `Nc1c(Cl)cc(Cl)cc1Cl`, the outcome is reported as “inactive”.
With `Cc1cccc(C)c1` the outcome was “inactive”.
With `Cc1ccc(C)cc1` the outcome was “inactive”.
For `Cc1cccc2ccccc12`, the outcome was “inactive”.
In the case of `OC/C(Br)=C(\Br)CO`, the outcome is reported as “inactive”.
For `O=C(Cl)c1ccccc1[N+](=O)[O-]`, the outcome was “inactive”.
With `O=c1[nH][nH]c(=O)c2cc([N+](=O)[O-])ccc12` the outcome was “inactive”.
For `Cc1cccc(C)c1O`, the outcome was “inactive”.
In the case of `CC(=O)CC(C)C`, the outcome is reported as “inactive”.
With `O=[N+]([O-])c1ccc(NCCO)c(OCCO)c1` the outcome was “inactive”.
For `CC(=O)OCCC(C)C`, the outcome was “inactive”.
With `Cc1ccc2ccccc2c1[N+](=O)[O-]` the outcome was “inactive”.
With `Cc1ccc(C)o1` the outcome was “inactive”.
With `O=C(O)c1cccc([N+](=O)[O-])c1` the outcome was “inactive”.
For `BrC(Br)C(Br)Br`, the outcome was “inactive”.
In the case of `Nc1ccc([N+](=O)[O-])c(N)c1`, the outcome is reported as “inactive”.
For `CCOCCOCC`, the outcome was “inactive”.
For `CC(=O)Nc1ccc(N)cc1`, the outcome was “inactive”.
With `Cc1ccc(S(=O)(=O)NC2CCCCC2)cc1` the outcome was “inactive”.
In the case of `CC(CCl)OC(C)CCl` (stereo not given), the outcome is reported as “inactive”.
With `Cc1ccc(C#N)cc1` the outcome was “inactive”.
For `CCCCOCCOCCOCCCC`, the outcome was “inactive”.
For `NC(=O)c1cccc([N+](=O)[O-])c1`, the outcome was “inactive”.
For `Cc1cc(C(=O)O)ccc1[N+](=O)[O-]`, the outcome was “inactive”.
With `Cc1ccc(CO)cc1` the outcome was “inactive”.
For `C=C(C)C(=O)OCCCCCC`, the outcome was “inactive”.
With `CCCCCCCN` the outcome was “inactive”.
In the case of `CCOCCO`, the outcome is reported as “inactive”.
With `Cc1ccc(Br)cc1` the outcome was “inactive”.
For `Cc1ccc2c(c1[N+](=O)[O-])C(=O)c1ccccc1C2=O`, the outcome was “inactive”.
In the case of `CCN(CC)c1cccc(O)c1`, the outcome is reported as “inactive”.
In the case of `Cc1ccc([N+](=O)[O-])c(N)c1`, the outcome is reported as “inactive”.
With `CC(=O)OC(C)C` the outcome was “inactive”.
With `CC(C)N(C)C` the outcome was “inactive”.
For `CSc1ccc(C=O)cc1`, the outcome was “inactive”.

Reference: PubChem BioAssay (NCATS)
